Source: PubChem BioAssay (National Center for Advancing Translational Sciences (NCATS))
HPGD block = inhibitors of human 15-hydroxyprostaglandin dehydrogenase (HPGD). P15428. purified HPGD, NADH fluorescence kinetic, PGE2 substrate. Potency, µM, hits mostly inhibitors. 150,000 compounds, 4.3% hits. AID 894; active means well fitted inhibition curve with a large enough effect, not every such curve was filed as active; inconclusive means small, poorly fitted or top-dose-only effect, or another doubt; inactive means no such curve, though single readings can be large or run the other way
Target sequence (P15428 whole entry, looked up): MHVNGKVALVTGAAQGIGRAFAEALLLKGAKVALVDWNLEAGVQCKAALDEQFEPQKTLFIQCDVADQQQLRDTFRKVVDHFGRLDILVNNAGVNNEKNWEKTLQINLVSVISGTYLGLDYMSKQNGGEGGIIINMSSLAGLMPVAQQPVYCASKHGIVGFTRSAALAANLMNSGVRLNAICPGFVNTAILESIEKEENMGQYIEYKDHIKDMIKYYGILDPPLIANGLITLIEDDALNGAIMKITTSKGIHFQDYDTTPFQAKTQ
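20 nM HPGD preincubated 15 min at room temperature with compound in 50 mM Tris-HCl pH 8, 0.01% Tween 20. Started with 1 mM NAD+ and 30 uM prostaglandin E2; NADH fluorescence (360/450 nm) read 5 times over 30-s intervals, last minus first.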
HTT cytoprotect = Huntington cell model cytoprotection by ATP luminescence | PC12 HTT-Q103 induced, cytoprotection, ATP luminescence, 40 h | Potency, µM (top dose mostly 56.4 µM), actives largely listed as activators | 230,000 compounds, 0.14% hits; further: nearly all actives have a fitted effect of over 45% in size
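Compounds were screened for protection of PC12 cells against cell death after tebufenozide induction (100 nM final) of mutant Huntingtin exon 1 (Q103) fused to GFP.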
HTT aggregate = mutant huntingtin aggregation inhibition; 220,000 compounds, 1.1% hits; AID 1688; PC12 HttQ103-GFP aggregates, Acumen cytometry, 40 h; Potency, µM (series often up to 46.1 µM), usual class: inhibitors; further: nearly all actives have a fitted effect of over 60% in size
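Using laser scanning cytometry, GFP-positive aggregates were counted after lysis of PC12 cells induced with 100 nM tebufenozide to express HTT exon 1 Q103–GFP. Compounds were tested in titration.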
ALDH1A1 block = ALDH1A1 (human) enzyme inhibition. 220,000 compounds, 7.3% hits. Potency, µM (series often up to 75.3 µM), usual class: inhibitors. Purified ALDH1A1, NADH fluorescence, propionaldehyde substrate. P00352. AID 1030; active means well fitted inhibition curve with a large enough effect, not every such curve was filed as active; inconclusive means small, poorly fitted or top-dose-only effect, or another doubt; inactive means no such curve, though single readings can be large or run the other way
LMNA splice mod = modulators of lamin A splicing. HeLa LMNA splicing GFP/RFP minigene ratio, 48 h. Potency, µM (titrated, usually from 46.1 µM), usual class: inhibitors. 200,000 compounds, 0.01% hits. AID 1487; active means well fitted inhibition curve with a large enough effect in the signal ratio, with a control signal flat, not every such curve was filed as active; inconclusive means small, poorly fitted or top-dose-only effect, or effect the other way, or a change in a side signal; the % refers to the signal ratio
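S3 HeLa stable clones carrying a lamin A-EGFP splicing minigene plus DsRed2 were seeded at 600 cells/well in Opti-MEM with 2% FBS, pin-dosed and incubated 48 h at 37°C. Acumen cytometry (488 nm) gave the GFP/RFP total-intensity ratio.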
A number is an active result; . = inactive; ? = inconclusive; / = not tested or not shown; ! = not active in a repeat; [ ] = remark or other dose. Hits are enriched below; roughly 8.8% of the tested compounds scored in any of these assays. Unless noted, the call rests on the fitted dose curve; in most records, active means well fitted curve in the direction sought with a large enough effect; inconclusive means small, poorly fitted or top-dose-only effect, or another doubt; inactive means no such curve, though single readings can be large; an effect the other way counts as inactive or inconclusive.

SMILES | HPGD block | HTT cytoprotect | HTT aggregate | ALDH1A1 block | LMNA splice mod
O=C(Nc1ccc(Cl)cc1)Nc1ccc(Cl)c(Cl)c1 | / | . | 11µM | / | ?
CC(C)CC(=O)C[C@H](O)C(Cl)(Cl)Cl | . | .[10 µM] | / | .[13.5 µM] | /
CN[C@H]1[C@H]2[C@H]3CCN2C[C@@H]1O3 | / | . | / | / | /
Cc1ccccc1C(O)(Cc1ccccc1)C1CN2CCC1CC2 (configuration not stated) | . | 3.2µM | .[9.22 µM] | . | .
O=C1NC(=O)C(=Cc2cc3c(cc2[N+](=O)[O-])OCO3)C(=O)N1 | / | . | . | 16µM | .
C[C@H]1CN(C2CCC(C#N)(c3ccc(F)cc3)CC2)CC[C@@]1(C(=O)O)c1ccccc1 (some centres not stated) | . | . | . | . | ?
O=C(C[N+]12CCC(CC1)C(OC(=O)c1ccccc1)C2)c1ccc([N+](=O)[O-])cc1 (configuration not stated) | / | .[10 µM] | .[9.22 µM] | . | /
CCN(CC)C(=O)c1ccc(NC(=O)CCCSc2ccccc2)cc1 | / | . | . | . | /
CN(C)CCCc1cccnc1 | . | .[10 µM] | / | .[13.5 µM] | /
CC(C)CCNC(=O)c1cc(C(=O)c2cc(Br)ccc2O)cn(CCC(C)C)c1=O | / | . | . | . | /
COc1ccc2c(c1)[C@@]13CCCCC1[C@@H](C2)N(C)CC3 (some centres not stated) | . | . | / | . | /
CCC1(c2ccccc2)C(=O)N(C)C(=O)N(C)C1=O | . | . | . | . | .
O=C(O)/C=C\C(=O)O | . | . | / | . | /
CN(C)c1ccc(C=C(C#N)C#N)cc1 | . | .[1.9 µM] | . | 28µM | .
CN1CC(C(=O)c2ccc(Cl)cc2)C(c2ccc(N(C)C)cc2)C1 (configuration not stated) | / | . | .[9.22 µM] | 10µM | /
CC(=O)Nc1ccc(N=Cc2c(O)n(Cc3ccco3)c(=O)[nH]c2=O)cc1 | / | .[10 µM] | .[9.22 µM] | 9.46µM | ?
CC(=O)Nc1ccc(C2CN(C)CC2C(=O)c2ccc(Cl)cc2)cc1 (configuration not stated) | / | . | .[9.22 µM] | ? | .
Cc1[nH]n(-c2ccccc2)c(=O)c1C(C[N+](=O)[O-])c1ccccc1Cl (configuration not stated) | . | . | . | ? | .
COc1cc(C=C(C#N)C#N)cc(O)c1O | 32µM | .[1.9 µM] | / | 32µM | ?
CSC([N-]/N=C/c1cccc(C)n1)=[S]=[Cu].CS[C@H]([S-])[N-]/N=C/c1cccc(C)n1 | / | .[10 µM] | / | / | /
O=C(CCl)c1ccc(Oc2ccc(C(=O)CCl)cc2)cc1 | / | . | . | / | /
COc1ccc(C(=O)Nc2sc3c(c2C(=O)O)CC(C)(C)OC3)cc1 | ? | / | . | 20µM | ?
CC(=O)O.CC(=O)O.[Cd] | . | / | / | 12.6µM | ?
CCc1ccc(/C=C(/C#N)C(N)=S)cc1 | 32µM | / | . | 32µM | ?
COC[C@H]1OC(=O)c2coc3c2[C@@]1(C)C1=C(C3=O)[C@H]2CCC(=O)[C@@]2(C)C[C@H]1OC(C)=O | 32µM | . | / | 28µM | /
SMILES | HPGD block | HTT cytoprotect | HTT aggregate | ALDH1A1 block | LMNA splice mod
CN1C(=O)C(=Cc2ccccc2Oc2ccc(Cl)c(F)c2)C(=O)N(C)C1=O | 11µM | . | . | ? | .
C=CCn1c(O)c(/C(C)=N/NC(=S)Nc2ccccc2)c(=O)[nH]c1=O | / | .[10 µM] | .[9.22 µM] | / | /
CCCCOC(=O)c1ccccc1C(=O)OCc1ccccc1 | . | . | / | ? | /
CCOC(=O)c1ccc(NC(c2ccc(N(C)C)cc2)P(=O)(OC(C)C)OC(C)C)cc1 (configuration not stated) | / | . | . | ? | .
Oc1cc(Cl)c(Cl)cc1Cl | 5.6µM | . | . | . | /
CC(C)OC(=O)Nc1cccc(Cl)c1 | 13µM | / | / | . | .
C[C@@H](O)CN(CCN(C[C@@H](C)O)C[C@@H](C)O)C[C@@H](C)O.O=[N+]([O-])O.[Cu] | . | .[10 µM] | / | ? | /
O=c1[nH]c(=O)n(Cc2ccco2)c(O)c1C=NCc1ccco1 | 28.2µM | . | . | 10µM | ?
O=C1NC(=O)C(=Cc2ccccc2Oc2ccc(F)cc2)C(=O)N1 | / | . | . | ? | /
c1ccc2c([C@@H]3CCN(CCN4CCOCC4)C3)c[nH]c2c1 | . | .[10 µM] | / | .[13.5 µM] | /
CCOC(=O)N(c1ccccc1)P1(=S)OCCO1 | ? | . | . | ? | .
CCCCC(=O)N/N=C/c1c(O)n(Cc2ccco2)c(=O)[nH]c1=O | . | .[10 µM] | . | . | .
CC(Cc1cccc(C(F)(F)F)c1)NCCCc1ccccc1 (configuration not stated) | / | . | / | . | /
N#CC(=Cc1ccc(O)c(O)c1)C(N)=S | 28µM | / | / | 0.79µM | ?
CCOC(=O)c1cc(C)sc1/N=C/C1C(=O)NC(=S)NC1=O | / | . | . | 7.1µM | .
CNc1ccc2oc(C[C@@H]3O[C@@]4(CC[C@H]3C)O[C@@H]([C@@H](C)C(=O)c3ccc[nH]3)[C@@H](C)C[C@H]4C)nc2c1C(=O)O | / | .[1.9 µM] | / | / | /
O=C(O)c1cc[c]([Hg][S]c2ncnc3nc[nH]c23)cc1 | 0.224µM | .[10 µM] | / | 0.891µM | /
COC(=O)c1ccc(N2C(=O)CC(N3CCC(n4c(=O)[nH]c5ccccc54)CC3)C2=O)cc1 (configuration not stated) | . | .[0.074 µM] | . | 10µM | .
C[n+]1c(-c2ccccc2)cc(-c2ccc(Cl)cc2)cc1-c1ccccc1 | / | . | ? | ? | .
CN(C)C(=O)Nc1cccc(C(F)(F)F)c1 | . | . | / | . | /
